Structures can show the parent of a compound that is named as a salt.

Assay [1] relates to S. cerevisiae SK1 pCDA2-eGFP (USY613), sporulating. The assay is described as follows: CDA2-GFP sporulation assay sensitivity score (z-score vs DMSO controls); higher = stronger inhibition of sporulation, active = hit call of the paper.
Assay [2] concerns S. cerevisiae NKY1551 his4x/his4B, sporulating. The assay is described as follows: HIS4 meiotic recombination assay sensitivity score (z-score vs DMSO controls); higher = stronger inhibition of sporulation/recombination, active = hit call of the paper.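 Also: active if sensitivity score above 5.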
The test system of assay [3] is S. cerevisiae AD1-9 (efflux-pump deficient), vegetative growth in YPD. The experiment in a line: growth sensitivity score (doubling time z-score vs DMSO controls); higher = slower growth, strongly negative scores also mark growth inhibition (complete suppression), active = hit call of the paper. The method in brief: (§1)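 Optical density of Saccharomyces cerevisiae cultures in microtiter plates was followed every 15 min for 24 hours after seeding at an OD600 of 0.065. Eight solvent-only wells were run per experiment. Growth sensitivity scores were found by subtracting the solvent-only mean from the compound mean and dividing by the solvent-only standard deviation.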

The test system of assay [4] is S. cerevisiae BY4741 (wild-type), vegetative growth in YPD. Described as above. In outline: as §1
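For CDA2-GFP sporulation assay sensitivity score (z-score vs DMSO controls) in this document: active if sensitivity score above 5.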

As to `Clc1cccc(Cl)c1NC1=NCCN1` [Clonidine] (stock concentration (mM, diluted 1:100): 10), the “CDA2-GFP sporulation assay sensitivity score” value in assay [1] is -1.29 (inactive). Also, in assay [2], the “HIS4 meiotic recombination assay sensitivity score” value was -0.25 (inactive). Further, the growth sensitivity score in assay [3] was -1.44 (inactive); in assay [4], -1.97 (inactive).
With `O=C1CN2Cc3c(ccc(Cl)c3Cl)N=C2N1` [Anagrelide hydrochloride] (stock concentration (mM, diluted 1:100): 8.8), the “CDA2-GFP sporulation assay sensitivity score” value in assay [1] is 3.77 (inactive). Besides, the “HIS4 meiotic recombination assay sensitivity score” value in assay [2] was -0.8 (inactive). The growth sensitivity score in assay [3] was -1.22 (inactive); in assay [4], -2.21.
For `Clc1ccc(CO/N=C(\Cn2ccnc2)c2ccc(Cl)cc2Cl)c(Cl)c1` [Oxiconazole nitrate] (stock concentration (mM, diluted 1:100): 10) the same measures were 0.87 (inactive), -3.02 (inactive), 47.9 (active) and 66.3 (active).
For the molecule `COc1cc(C)nc(-n2nc(C)cc2OC)n1` [Mepirizole] (stock concentration (mM, diluted 1:100): 10), in assay [1], the “CDA2-GFP sporulation assay sensitivity score” value is -1.87 (inactive). In assay [2], the “HIS4 meiotic recombination assay sensitivity score” value is -1.87 (inactive). Further, the growth sensitivity score in assay [3] is -0.94 (inactive); in assay [4], -1.02 (inactive).
For the molecule `Nc1nc2ccc(OC(F)(F)F)cc2s1` [Riluzole] (stock concentration (mM, diluted 1:100): 9.9), the “CDA2-GFP sporulation assay sensitivity score” value in assay [1] is 16.9 (active). In addition, in assay [2], the “HIS4 meiotic recombination assay sensitivity score” value is 6.83 (active). Also, the growth sensitivity score in assay [3] was 15.4 (active); in assay [4], 5.49 (active).
In the case of `COc1ccc(C2CNC(=O)C2)cc1OC1CCCC1` (centres undefined) [Rolipram] (stock concentration (mM, diluted 1:100): 10), the “CDA2-GFP sporulation assay sensitivity score” value in assay [1] is -2.81 (inactive). For the same molecule, in assay [2], the “HIS4 meiotic recombination assay sensitivity score” value was -0.47 (inactive). The growth sensitivity score in assay [3] was -1.05 (inactive); in assay [4] it was -0.71 (inactive).
